Bioassay records deposited in PubChem BioAssay by National Center for Advancing Translational Sciences (NCATS).
A selection: hits, their analogues and other compounds. The true share with any hit is near 7.5%.
KinaseGlo FLuc – counter-screen: inhibitors of Kinase-Glo firefly luciferase. Q27757. hit rate 0.28% among 200,000. Potency, µM (titrated, usually from 38.3 µM), hits mostly inhibitors. Kinase-Glo luciferase, ATP luminescence, 8 min; note: nearly all actives have a fitted effect of over 60% in size
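Kinase-Glo luciferase light output from ATP and luciferin was measured with 10 uM ATP, within the enzyme's linear range. Buffer: 50 mM imidazole pH 7.2, 50 mM KCl, 7 mM MgCl2, 0.01% Tween 20, 0.05% BSA; luminescence read after 8 min at ambient temperature.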
ELG1 genotox – inducers of genotoxicity in HEK293T ELG1-luciferase cells; HEK293T ELG1-luciferase reporter, luminescence, 16 h; Potency, µM (doses to about 46 µM), hits mostly activators; hit rate 1.3% among 330,000; note: nearly all actives have a fitted effect of over 60% in size
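HEK293T cells expressing luciferase-tagged ELG1 were exposed to compound or DMSO vehicle for 16 hr at 37 °C and 5% CO2. Luciferase activity was then measured with ONE-Glo after 30 min at room temperature.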
Rab9 prom act – Rab9 promoter activation | Potency, µM (series often up to 9.22 µM), actives largely listed as activators | AID 485297 | hit rate 2.8% among 320,000 | Huh7 Rab9 promoter-luciferase reporter, luminescence, 24 h; note: nearly all actives have a fitted effect of over 60% in size
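Huh7 reporter line, Rab9 promoter upstream of luciferase. Compound exposure 24 h at 37 °C in reduced-serum medium with 10% FBS. Read-out: luminescence.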
FLuc modulator – inhibits or activates purified firefly luciferase, miR-21 counter-screen; P08659; purified FLuc, Km substrates, luminescence inhibition; Potency, µM (highest dose often 57.5 µM), usual class: inhibitors; hit rate 6.9% among 360,000; AID 588342; note: nearly all actives have a fitted effect of over 55% in size
Target sequence (P08659 whole entry, looked up): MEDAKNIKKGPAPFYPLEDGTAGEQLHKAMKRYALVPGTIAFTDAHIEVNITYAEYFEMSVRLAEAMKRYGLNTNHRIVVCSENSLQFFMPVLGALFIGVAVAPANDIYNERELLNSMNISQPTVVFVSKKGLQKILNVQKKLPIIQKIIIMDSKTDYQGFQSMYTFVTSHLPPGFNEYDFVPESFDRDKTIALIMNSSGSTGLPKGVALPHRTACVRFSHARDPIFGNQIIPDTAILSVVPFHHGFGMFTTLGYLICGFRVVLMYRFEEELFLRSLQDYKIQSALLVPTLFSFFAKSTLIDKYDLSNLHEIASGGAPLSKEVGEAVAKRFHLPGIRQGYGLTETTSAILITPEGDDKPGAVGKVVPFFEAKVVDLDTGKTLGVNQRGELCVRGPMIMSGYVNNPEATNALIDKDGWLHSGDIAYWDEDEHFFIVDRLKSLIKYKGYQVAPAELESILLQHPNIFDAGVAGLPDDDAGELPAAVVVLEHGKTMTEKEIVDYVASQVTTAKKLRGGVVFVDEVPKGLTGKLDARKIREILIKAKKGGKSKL
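Purified P. pyralis luciferase, 10 nM final, with Km-level 10 uM D-luciferin and 10 uM ATP in 50 mM Tris acetate pH 7.5, 10 mM Mg acetate, 0.01% Tween-20, 0.05% BSA; 6-point qHTS titration about 60 µM downward; luminescence read.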
NPC1 prom act – NPC1 promoter activation; Huh7 NPC1 promoter luciferase reporter, 24 h; Potency, µM (highest dose often 9.22 µM), most hits filed as activators; hit rate 2.4% among 320,000; AID 485313; note: nearly all actives have a fitted effect of over 60% in size
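Luciferase expression driven by the NPC1 promoter was measured in stably transfected Huh7 cells after a 24 h compound incubation, using a luciferase reagent and a luminescence read.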
SMN2 splice up – increases expression of the SMN2 splice variant; HEK293 SMN2-luciferase splicing reporter, luminescence, 30-36 h; Potency, µM (top dose mostly 46.1 µM), usual class: activators; hit rate 2.8% among 210,000; AID 1458; note: nearly all actives have a fitted effect of over 55% in size
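HEK293 cells carry an SMN2 […]–luciferase reporter in which exon 7 inclusion puts luciferase in frame. Cells were plated 10-12 h before compound addition, then incubated 30-36 h at 37C. ONE-Glo luminescence was read; sodium butyrate at 4.5 mM final served as control.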
Numbers stand for hits; . = inactive; ? = inconclusive; / = no result given; [ ] = dose if it differs, or a comment. Calls come from the whole dose curve; as a rule, active = well fitted curve in the direction sought with a large enough effect; inconclusive = small, poorly fitted or top-dose-only effect, or another doubt; inactive = no such curve, though single readings can be large; an effect the other way counts as inactive or inconclusive.

SMILES	KinaseGlo FLuc	ELG1 genotox	Rab9 prom act	FLuc modulator	NPC1 prom act	SMN2 splice up
CN(C)c1ccc(N=Cc2nc(-c3ccccc3)oc2OC(=O)c2ccccc2)cc1	.	?	?	?	?	11.2µM
CC(C)[C@H](NC(=O)[C@@H]1Cc2ccccc2CN1C(=O)OC(C)(C)C)C(=O)NCc1ccco1	/	.	.	.	.	/
COC(=O)c1cnc(SCC(=O)c2ccccc2)n1C	/	?	1.12µM	3.38µM	1µM	/
Cc1ccc(C)c(NC(=O)CCc2nc(-c3ccc(C(C)(C)C)cc3)no2)c1	/	/	/	2.13µM	/	.
c1ccc(-c2nc3c(ccc4ccccc43)[nH]2)nc1	.	.	?	3.8µM	2.8µM	14µM
CCN(CC)CCOC(=O)c1ccc(NC(=O)c2cc3cc(OC)ccc3oc2=O)cc1	/	/	/	.	/	.
CCOc1ccc(NS(=O)(=O)c2c(C)nc3sc(C)c(C)n3c2=O)cc1	/	/	/	.	/	/
CC(C)(C)c1ccc(C(=O)Nc2cccc3c(=O)[nH][nH]c(=O)c23)cc1	.	?	?	0.849µM	.	.
O=C(OCC(=O)N1CCN(C(=O)c2ccco2)CC1)c1cc(-c2ccc(Cl)c(Cl)c2Cl)nc2ccccc12	.	.	.	.	.	.
COc1cccc(C(=O)Nc2ccc3nc(SCC(=O)N4CCOCC4)sc3c2)c1	/	/	/	15.1µM	/	/
COc1cc(CNC2CCCCCCC2)c(Br)cc1OCCO	/	.	.	.	.	/
CC1=CC(=C2C(=O)c3ccccc3C2=O)C=C(C)N1Cc1ccco1	.	.	1.58µM	3.38µM	2.24µM	14.1µM
Cc1ccc(CN2C(=O)C3(c4ccccc42)N(c2ccc(C)c(Cl)c2)C(=O)CS3(=O)=O)cc1 (stereo unspecified)	/	/	/	.	/	.
CCC(=O)Nc1ccc(CC)cc1-c1nc2ccccc2n(CC(=O)Nc2ccccc2C)c1=O	/	/	/	.	/	/
COc1ccccc1NC(=O)c1ccc2nc(C)sc2c1	/	.	?	?	4µM	/
Cc1ccc(/C=C/C(=O)Nc2nccs2)o1	.	?	1.8µM	8.5µM	2.8µM	11µM
COc1cccc(C(c2sc3nc(-c4ccco4)nn3c2O)N2CCOCC2)c1 (stereo unspecified)	/	/	/	.	/	/
Cc1nn(C(=O)c2cccs2)c(N)c1-c1ccccc1	.	?	?	4.26µM	?	?
FC(F)(F)c1cccc(-c2nn[nH]n2)c1	.	.	.	?	.	.
O=C(O)c1ccc(S(=O)(=O)c2ccc([N+](=O)[O-])cc2[N+](=O)[O-])cc1	/	.	.	.	.	/
Cc1cc(C(=O)COC(=O)c2cccc(O)c2)c(C)n1C1CC1	/	?	?	0.27µM	?	/
CCN=c1scc(C)n1/N=C/c1cc(Br)c(O)c(Br)c1	.	.	.	19µM	.	?
CCOc1ccc(/C=C(\C#N)C(=O)Nc2ccccn2)cc1	/	.	.	3.4µM	.	/
CN1CCN(C(=O)c2cc(-c3ccccc3)on2)CC1	.	.	?	?	?	?
COc1cccc(C(=O)/C=C/Nc2cccc(O)c2)c1	?	2.3µM	?	0.21µM	?	.
SMILES	KinaseGlo FLuc	ELG1 genotox	Rab9 prom act	FLuc modulator	NPC1 prom act	SMN2 splice up
O=C(c1cc(-c2ccccc2)nc2ccccc12)N1CCN(c2ccccn2)CC1	.	.	.[1.84 µM]	12µM	.	.
COc1ccc(CNC(=O)CSc2ccsc2[N+](=O)[O-])cc1	.	?	2.2µM	17µM	?	?
COc1ccc2nc(SCC(=O)N3CCNC3=O)[nH]c2c1	.	?	2µM	21.3µM	2.51µM	?
O=C(O)c1cc(/C=C/c2ccc(N3CCOCC3)cc2)nc2ccccc12	11µM	.	?	0.48µM	?	?
Cc1ccc(NC(=O)NCc2c(-n3cccc3)sc3c2CCCC3)c(Cl)c1	/	/	/	.	/	/
COc1ccc(CNC(=O)Cc2c(C(=O)O)c(C)cn2C)cc1	/	/	/	.	/	/
CCn1c(-c2cc(-c3ccccc3OC)nc3ccccc23)n[nH]c1=S	.	.	.	.	.	.
COc1ccccc1NC(=O)CSc1ccc(-c2ccccn2)nn1	/	?	.	.	.	/
Cc1ccc(-c2ccc(C(=O)O)[nH]2)cc1	.	.	.	19µM	.	.
